# Screens: PubChem BioAssay, National Center for Advancing Translational Sciences (NCATS)
# NPSR antagonist = antagonists of human neuropeptide S receptor cAMP signaling; AID 1461; Potency, µM (top dose mostly 38.3 µM), without a hit: at the highest dose activity change, negative = inhibition, most hits filed as inhibitors; Q6W5P4; CHO-NPSR cells, cAMP TR-FRET, antagonist mode; actives 1% (n = 220,000); further: nearly all actives have a fitted effect of over 50% in size
# Target sequence (Q6W5P4 whole entry, looked up): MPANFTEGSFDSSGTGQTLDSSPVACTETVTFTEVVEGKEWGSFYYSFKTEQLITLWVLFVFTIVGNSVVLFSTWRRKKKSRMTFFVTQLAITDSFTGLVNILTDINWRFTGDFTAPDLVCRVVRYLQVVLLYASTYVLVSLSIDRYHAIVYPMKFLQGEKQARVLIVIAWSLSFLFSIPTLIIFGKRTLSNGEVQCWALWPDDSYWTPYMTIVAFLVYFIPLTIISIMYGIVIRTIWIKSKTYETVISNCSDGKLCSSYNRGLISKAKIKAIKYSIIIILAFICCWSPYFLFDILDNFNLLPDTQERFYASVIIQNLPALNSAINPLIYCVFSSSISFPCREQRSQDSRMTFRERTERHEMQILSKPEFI
# Tau ThT inhib = inhibitors of human tau fibril formation, thioflavin T binding. P10636. recombinant tau K18 P301L, heparin-induced fibrillization, ThT fluorescence. Potency, µM (series often up to 57.4 µM), for inactives: at the highest dose activity, negative = inhibition, hits mostly inhibitors. actives 2.1% (n = 270,000); further: nearly all actives have a fitted effect of over 55% in size
# Target sequence (P10636 561-689 P618L limits assumed): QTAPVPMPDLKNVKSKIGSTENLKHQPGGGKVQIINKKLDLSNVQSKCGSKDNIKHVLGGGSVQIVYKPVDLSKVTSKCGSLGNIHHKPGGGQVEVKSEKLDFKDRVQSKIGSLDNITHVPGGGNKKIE
#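 K18 P301L tau (15 uM + 0.24 uM Alexa 594-tagged), heparin 20 uM, NaOAc pH 7, 6 h 37 C; ThT 30 uM, 1 h RT, ex 450/em 510 nm.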
# Tau fluor cs = counter-screen for tau fibril formation inhibitors | Potency, µM (top dose mostly 57.7 µM), inactives show at the top dose activity change, negative = decrease | actives 0.93% (n = 280,000) | tau K18 P301L Alexa594 fluorescence, heparin fibrillization; further: nearly all actives have a fitted effect of over 55% in size
#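 Human tau K18 P301L (15 uM unlabeled, 0.24 uM Alexa 594-labeled) in 100 mM sodium acetate pH 7 with 20 uM heparin, 6 hr at 37 C. ThT 30 uM added, 1 hr ambient; Alexa 594 FP and total fluorescence read at 555/632 nm.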
# Tau fibril FP = tau fibrillization inhibition (FP); AID 1468; actives 0.39% (n = 280,000); K18 P301L tau heparin fibrillization, Alexa594 FP, 6 h; Potency, µM (top dose mostly 57.7 µM), for inactives: at the top dose activity, negative = inhibition, actives largely listed as inhibitors; further: nearly all actives have a fitted effect of over 55% in size
#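 Recombinant K18 P301L […], labeled with Alexa 594 at 0.24 uM over 15 uM unlabeled; heparin inducer 20 uM final; 37 C, 6 hr; FP endpoint.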
# Luc counter = blocks Kinase-Glo luciferase, a counter-screen artifact; Q27757; actives 0.28% (n = 200,000); Potency, µM (titrated, usually from 38.3 µM), without a hit: at the highest dose activity change, negative = inhibition, most hits filed as inhibitors; Kinase-Glo luciferase, ATP luminescence, 8 min; further: nearly all actives have a fitted effect of over 60% in size
#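 Kinase-Glo luciferase light output from ATP and luciferin was measured with 10 uM ATP, within the enzyme's linear range. Buffer: 50 mM imidazole pH 7.2, 50 mM KCl, 7 mM MgCl2, 0.01% Tween 20, 0.05% BSA; luminescence read after 8 min at ambient temperature.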
# Starred values were filed as active, the others as inactive; ? = inconclusive; . = no result given; [ ] = dose if it differs, or a comment. Most compounds without a hit are left out; they make up all but 3.3% or so of the library. The call rests on the fitted dose curve; in most records, active means well fitted curve in the direction sought with a large enough effect; inconclusive means small, poorly fitted or top-dose-only effect, or another doubt; inactive means no such curve, though single readings can be large; an effect the other way counts as inactive or inconclusive. On the % scale 0 is the no-effect control and ±100 the full control effect; potency means the concentration at half of the fitted maximal effect.
SMILES,NPSR antagonist,Tau ThT inhib,Tau fluor cs,Tau fibril FP,Luc counter
Cc1ccc(CN(C(=O)COc2ccc(F)cc2)C2CCS(=O)(=O)C2)o1 (stereo unspecified),.,10%,-4%,-9%,.
COc1ccc2c3c(cccc13)C(=O)N(O)C2=O,-4%,?,-6%,-7%,3%
O=C(/C(N=Nc1cccc([N+](=O)[O-])c1)=C(/O)c1ccc(Br)cc1)C(F)(F)F,6.3µM*,25µM*,16µM*[quencher],8%,.
O=C(Nc1ccccc1F)Nc1ccccc1F,0%,1%,-4%,-2%,-21%
CCCC[n+]1c(C)sc2cc(OC)ccc21,-6%,?,-7%,2%,-4%
CCCc1cc(=O)[nH]c(Nc2ccc(C(=O)O)cc2)n1,.,-9%,-12%,-2%,.
COc1ccc(NS(=O)(=O)c2cc(NC(=O)C3CCCO3)ccc2N2CCCCC2)cc1 (stereo unspecified),10µM*,-12%,?,-4%,.
CCN1CC=C2C(C#N)=C(N)C(C#N)(C#N)C(c3cc(Cl)ccc3Cl)C2C1 (stereo unspecified),-8%[46.1 µM],13µM*,-25%,?,-8%
O=C1NN(c2ccc(Cl)c(Cl)c2)C(=O)/C1=C/c1cccc(OC(=O)c2cccs2)c1,-19%[46.1 µM],16µM*,?,?,-5%
Oc1ccc(Nc2nc(-c3ccc(Cl)cc3)cs2)cc1,.,4µM*,7.9µM*[quencher],?,1%
O=C(c1ccco1)[C@@H]1[C@@H]2C(=O)N(c3ccc(F)cc3)C(=O)[C@@H]2[C@H]2C=Cc3ccccc3N21,-36%,14µM*,-25%,?,-4%
O=C1/C(=C\c2ccc([N+](=O)[O-])cc2)CCc2ccccc21,-6%,?,-14%,-14%,13µM*
COC(=O)Cn1c(SCCOc2ccccc2OC)nc2ccccc21,.,10%,6%,-10%,.
O=C(c1ccccc1)c1ccc2nc(-c3ccco3)c(-c3ccco3)nc2c1,-60%,14µM*,?,?,-4%
COc1cc2c(C)c3c4c(cc(OC)c(OC)c4c2cc1OC)CCN3C,.,?,10µM*[quencher],?,2%
CC(C)C[C@@H](CC(=O)N[C@@H](CCCN)CC(=O)N[C@@H]1CCCC[C@H]1C(=O)N[C@H](CC(=O)N[C@@H](CCC(=O)O)CC(=O)O)Cc1ccccc1)NC(=O)[C@@H]1CCCC[C@H]1N,.,-12%,-11%,2%,4%
CCn1c(O)c(/C=C2\C=NN=C2c2ccc(C)cc2)sc1=S,-6%,?,-22%,-3%,1%
Cc1ccccc1OCC(O)Cn1c(=N)n(Cc2ccccc2)c2ccccc21 (stereo unspecified),10µM*,.,?,?,.
O=C(Nc1ccc(F)c(F)c1)c1ccc(=O)n(Cc2ccc(F)cc2)c1,.,0%,?,?,.
Cc1ccc(C)c(NC(=O)CSc2ccc3nc(-c4ccccc4)cn3n2)c1,.,-5%,-6%,-9%,.
O=C(O)CCC(C(=O)O)n1c(O)c(C2=c3ccccc3=NC2=O)sc1=S (stereo unspecified),-9%[46.1 µM],?,-8%,1%,-5%
C/C(=N\Nc1ccc(C(=O)O)cc1)c1ccc2c(c1)Nc1ccccc1S2,?,3.5µM*,13µM*[quencher],-10%,.
O=c1oc2ccccc2cc1-c1nc2ccccc2o1,-9%[46.1 µM],?,-7%,2%,?
COc1ccccc1CNC(=O)CN1C(=O)CCn2nc(-c3ccccc3)cc21,.,-4%,-8%,-12%,.
Cc1cc(N2CCCCC2)nc2ccc(NC(=O)c3cccc(Cl)c3)cc12,.,10µM*,14µM*[quencher],?,.
SMILES,NPSR antagonist,Tau ThT inhib,Tau fluor cs,Tau fibril FP,Luc counter
CCOC(=O)/C(=C\c1ccc(Cl)cc1)c1nc2sc(C)c(C)c2c(=O)[nH]1,7.9µM*,?,-3%,-3%,-2%
O=C(/C=C/c1ccco1)c1ccc(O)cc1,-22%,?,-14%,-10%,-10%
CCN(CC)S(=O)(=O)c1ccc2c(c1)N(CC(=O)N1CCN(c3ccccc3F)CC1)C(=O)CO2,.,10%,4%,3%,.
C/C(=N\N=C(N)N)c1cccc([N+](=O)[O-])c1,-7%[46.1 µM],-4%,-9%,-13%,-3%
COc1ccc2c(c1)sc1ncc(C(=O)NCc3ccc(OC(C)C)cc3)c(=O)n12,.,4%,-9%,-6%,.
C=CCNC(=S)N1CCN(c2ccc([N+](=O)[O-])cc2)CC1,6%[46.1 µM],13µM*,-10%,1%,.
